# Measured values: publication PMC8384837, “Expanding the binding specificity for RNA recognition by a PUF domain”
# Where a chain is given by its changes, count along the chain named.
# What was measured:
# Test in all cases: yeast three-hybrid, YBZ-1, SC-Leu-His + 0.5 mM 3-AT, 4 days
# Conditions in all cases: tags: N-Gal4 AD-HA kept; label: inside an RPR1-promoter hybrid RNA with tandem MS2 sites; ssRNA
# PUM1 PUF domain R6-RRK = target: T1, PUM1 PUF domain R6-RRK (Homo sapiens, UniProt Q14671 828-1176, N1043R;Y1044R;Q1047K)
# T1 sequence: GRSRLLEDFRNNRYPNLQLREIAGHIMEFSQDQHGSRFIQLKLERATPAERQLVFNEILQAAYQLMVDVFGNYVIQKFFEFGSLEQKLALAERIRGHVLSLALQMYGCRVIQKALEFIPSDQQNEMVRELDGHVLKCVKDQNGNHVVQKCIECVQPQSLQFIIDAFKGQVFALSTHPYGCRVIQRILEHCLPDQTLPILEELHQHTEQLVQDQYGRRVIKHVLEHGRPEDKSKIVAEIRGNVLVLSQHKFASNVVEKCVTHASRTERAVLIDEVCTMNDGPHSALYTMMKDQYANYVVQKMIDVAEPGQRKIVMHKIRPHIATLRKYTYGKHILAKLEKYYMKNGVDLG
# Outline: (§1)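 The interaction score is the log change in how often each variant appears, from input to selection. Frequencies came from PCR-amplified, Illumina-sequenced repeat regions of Pumilio-1 PUF domain libraries grown in strain YBZ-1 (LexA–MS2 coat fusion, HIS3 reporter) alongside matching RNA elements. Input plates were SC-Leu and selection plates were SC-Leu-His + 0.5 mM 3-AT, each for four days, and the log2 calculation used a pseudocount of 1 where a variant was absent.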
# PUM1 PUF domain R1-RRC = PUM1 PUF domain R1-RRC (Homo sapiens, UniProt Q14671 828-1176, S863R;Q867C)
# Outline: as §1
# PUM1 PUF domain R6-TWT = target: T2, PUM1 PUF domain R6-TWT (Homo sapiens, UniProt Q14671 828-1176, N1043T;Y1044W;Q1047T)
# T2 sequence: T1 sequence with R216T, R217W, K220T
# Outline: as §1
# PUM1 PUF domain R6-CWV = target: T3, PUM1 PUF domain R6-CWV (Homo sapiens, UniProt Q14671 828-1176, N1043C;Y1044W;Q1047V)
# T3 sequence: T1 sequence with R216C, R217W, K220V
# Outline: as §1
# PUM1 PUF domain R8-RRS = PUM1 PUF domain R8-RRS (Homo sapiens, UniProt Q14671 828-1176, N1122R;Y1123R;Q1126S)
# Outline: as §1
# PUM1 PUF domain R8-ARR = PUM1 PUF domain R8-ARR (Homo sapiens, UniProt Q14671 828-1176, N1122A;Y1123R;Q1126R)
# Outline: as §1
# PUM1 PUF domain R5-RHL = PUM1 PUF domain R5-RHL (Homo sapiens, UniProt Q14671 828-1176, C1007R;R1008H;Q1011L)
# Outline: as §1
# PUM1 PUF domain R5-HRE = PUM1 PUF domain R5-HRE (Homo sapiens, UniProt Q14671 828-1176, C1007H;Q1011E)
# Outline: as §1
# PUM1 PUF domain R5-KGK = PUM1 PUF domain R5-KGK (Homo sapiens, UniProt Q14671 828-1176, C1007K;R1008G;Q1011K)
# Outline: as §1
# PUM1 PUF domain R6-CWW = target: T4, PUM1 PUF domain R6-CWW (Homo sapiens, UniProt Q14671 828-1176, N1043C;Y1044W;Q1047W)
# T4 sequence: T1 sequence with R216C, R217W, K220W
# Outline: as §1
sequence,measurement,setting,value
GGCUAGAACUAGUGGAUCCCCCGGCGCCCGGCGGCUCGAGCCCGGGUAAGUGCAAAUAGUCUGCAUGCCGCCGGGCGCCAUGCCUGCAGGUCGACUCUAGAAAACAUG,binding signal,PUM1 PUF domain R6-RRK,4.5 log2 enrichment (interaction score)
GGCUAGAACUAGUGGAUCCCCCGGCGCCCGGCGGCUCGAGCCCGGGUAAGUGUAAAUCGUCUGCAUGCCGCCGGGCGCCAUGCCUGCAGGUCGACUCUAGAAAACAUG,binding signal,PUM1 PUF domain R1-RRC,2.87 log2 enrichment (interaction score)
GGCUAGAACUAGUGGAUCCCCCGGCGCCCGGCGGCUCGAGCCCGGGUAAGUGAAAAUAGUCUGCAUGCCGCCGGGCGCCAUGCCUGCAGGUCGACUCUAGAAAACAUG,binding signal,PUM1 PUF domain R6-TWT,4.15 log2 enrichment (interaction score)
same,binding signal,PUM1 PUF domain R6-CWV,1.98 log2 enrichment (interaction score)
GGCUAGAACUAGUGGAUCCCCCGGCGCCCGGCGGCUCGAGCCCGGGUAAGCGUAAAUAGUCUGCAUGCCGCCGGGCGCCAUGCCUGCAGGUCGACUCUAGAAAACAUG,binding signal,PUM1 PUF domain R8-RRS,3.27 log2 enrichment (interaction score)
same,binding signal,PUM1 PUF domain R8-ARR,2.33 log2 enrichment (interaction score)
GGCUAGAACUAGUGGAUCCCCCGGCGCCCGGCGGCUCGAGCCCGGGUAAGUGUAAAUUGUCUGCAUGCCGCCGGGCGCCAUGCCUGCAGGUCGACUCUAGAAAACAUG,binding signal,PUM1 PUF domain R1-RRC,2.93 log2 enrichment (interaction score)
GGCUAGAACUAGUGGAUCCCCCGGCGCCCGGCGGCUCGAGCCCGGGUAAGUGUCAAUAGUCUGCAUGCCGCCGGGCGCCAUGCCUGCAGGUCGACUCUAGAAAACAUG,binding signal,PUM1 PUF domain R5-RHL,5.23 log2 enrichment (interaction score)
same,binding signal,PUM1 PUF domain R5-HRE,4.28 log2 enrichment (interaction score)
same,binding signal,PUM1 PUF domain R5-KGK,4.24 log2 enrichment (interaction score)
GGCUAGAACUAGUGGAUCCCCCGGCGCCCGGCGGCUCGAGCCCGGGUAAGUGUUAAUAGUCUGCAUGCCGCCGGGCGCCAUGCCUGCAGGUCGACUCUAGAAAACAUG,binding signal,PUM1 PUF domain R5-KGK,1.81 log2 enrichment (interaction score)
GGCUAGAACUAGUGGAUCCCCCGGCGCCCGGCGGCUCGAGCCCGGGUAAGUGUAAAUAGUCUGCAUGCCGCCGGGCGCCAUGCCUGCAGGUCGACUCUAGAAAACAUG,binding signal,PUM1 PUF domain R5-RHL,3.44 log2 enrichment (interaction score)
same,binding signal,PUM1 PUF domain R6-TWT,1.62 log2 enrichment (interaction score)
same,binding signal,PUM1 PUF domain R5-HRE,2.59 log2 enrichment (interaction score)
same,binding signal,PUM1 PUF domain R5-KGK,1.56 log2 enrichment (interaction score)
same,binding signal,PUM1 PUF domain R8-RRS,1.39 log2 enrichment (interaction score)
same,binding signal,PUM1 PUF domain R6-CWV,3.39 log2 enrichment (interaction score)
same,binding signal,PUM1 PUF domain R6-CWW,3.56 log2 enrichment (interaction score)
same,binding signal,PUM1 PUF domain R8-ARR,1.18 log2 enrichment (interaction score)
